Bioassay records deposited in PubChem BioAssay by National Center for Advancing Translational Sciences (NCATS).
Most compounds without a hit are left out; they make up all but 21% or so of the library.
Pf growth 48h: P. falciparum growth inhibition at 48 hours (one generation); hit rate 5.9% among 310,000; AID 504832; P. falciparum luciferase growth in erythrocytes, 48 h; Potency, µM (top dose mostly 28.7 µM), usual class: inhibitors
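Here the parasites carry a stable luciferase gene and grow inside erythrocytes in Albumax-based RPMI medium with compound for one erythrocytic cycle. Activity is scored as loss of luminescent signal.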
Pf growth 96h: P. falciparum growth inhibition at 96 hour, primary screen for plastid delayed-death inhibitors; P. falciparum luciferase reporter growth, 96 h; Potency, µM (series often up to 28.7 µM), usual class: inhibitors; hit rate 6.9% among 320,000
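96 h incubation, 37 C, 5% CO2, of luciferase-reporter P. falciparum-infected RBCs (2% hematocrit, 0.05% parasitemia final) with test compounds; endpoint luminescence.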
FBPA Giardia inh: Giardia lamblia aldolase inhibition | A8B2U2 | purified Giardia FBPA | Potency, µM (series often up to 59.6 µM), hits mostly inhibitors | hit rate 0.71% among 290,000 | AID 2451; further: nearly all actives have a fitted effect of over 55% in size
Target sequence (A8B2U2 whole entry, looked up): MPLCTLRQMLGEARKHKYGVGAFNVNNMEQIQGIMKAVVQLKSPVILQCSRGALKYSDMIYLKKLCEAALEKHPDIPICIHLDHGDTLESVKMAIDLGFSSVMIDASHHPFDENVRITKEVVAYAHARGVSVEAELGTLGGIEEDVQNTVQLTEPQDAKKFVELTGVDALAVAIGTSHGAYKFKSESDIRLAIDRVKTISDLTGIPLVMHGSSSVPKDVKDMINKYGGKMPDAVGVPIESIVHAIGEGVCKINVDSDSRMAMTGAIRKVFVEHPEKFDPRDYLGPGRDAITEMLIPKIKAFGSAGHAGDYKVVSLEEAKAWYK
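40 nM FBPA preincubated 10 min at RT with compound (up to 57.5 uM final), then substrate plus GAPDH/TPI/NAD/arsenate coupling and diaphorase/resazurin added. Fluorescence read after 20 min at RT, 525/598 nm.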
Shiga toxin inh: inhibitors of Shiga toxin in Vero cells. AID 2315. hit rate 9.2% among 290,000. Vero cells, Shiga toxin protein synthesis inhibition reporter. inhibition, % at 38.7 µM; in the data active means inhibition mostly above about 28%, no sharp cut-off; inactive means mostly below about 43%
NS1 inh: blocks influenza NS1 protein function | Potency, µM (series often up to 46.1 µM) | hit rate 0.4% among 270,000 | AID 2326; calls by dose curve; further: actives are rising curves; nearly all actives have a fitted effect of over 50% in size
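In this qHTS, NS1 from influenza A is expressed in budding yeast, where it slows growth. Cells are switched from glucose to 2% galactose medium (pH 6.0, -URA), treated with compound, and growth recovery is read at OD600.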
CHX counter: counter-screen hit for Shiga toxin inhibitors, cycloheximide; max response, %; AID 2314; cell reporter, cycloheximide protein synthesis inhibition counterscreen; hit rate 12% among 300,000; in the data active means max response mostly above about 13%, no sharp cut-off; inactive means mostly below about 14%; further: read at 38.3 µM for the half of the compounds with a filed dose
Large screens that a line does not name were inactive. Unless noted, the call rests on the fitted dose curve; in most records, active means well fitted curve in the direction sought with a large enough effect; inconclusive means small, poorly fitted or top-dose-only effect, or another doubt; inactive means no such curve, though single readings can be large; an effect the other way counts as inactive or inconclusive.

COc1cccc(CN2c3ccc(Br)cc3C(=O)CS2(=O)=O)c1	Pf growth 48h 9.3µM, Pf growth 96h inconclusive (no result: FBPA Giardia inh, Shiga toxin inh, NS1 inh, CHX counter)
Cc1nc(C)c(-c2ccc(SCc3cccc(F)c3)nn2)s1	CHX counter 21
COc1cccc(C(=O)NCCC(=O)NCc2cc(=O)n(C)c(=O)n2C)c1	none
Cc1ccc(C(=O)NC(=S)Nc2ccc(S(=O)(=O)N3CCN(C)CC3)cc2)cc1	Pf growth 48h inconclusive, Pf growth 96h inconclusive, CHX counter 25.9
CCN1C(=O)C(=O)N(CC(=O)Nc2ccccc2Oc2ccccc2)C1=O	Pf growth 48h inconclusive
Cc1c(O)ccc2c1OCO2	none (no result: Pf growth 48h, Pf growth 96h, Shiga toxin inh, NS1 inh, CHX counter)
CCN(CC(=O)NCc1cccs1)C(=O)COc1ccc(C(C)=O)cc1	none (no result: FBPA Giardia inh, Shiga toxin inh, NS1 inh, CHX counter)
COc1ccc(CCNCc2cc3ccc(C)cc3[nH]c2=O)cc1OC	Pf growth 96h 13µM
CN1CCN(S(=O)(=O)c2ccc(C(=O)Nc3ccccc3)cc2)CC1	Shiga toxin inh 62.6, NS1 inh inconclusive, CHX counter 19.1 (no result: Pf growth 48h)
CC1(C)Cc2nc3sc4c(N(CCO)CCO)ncnc4c3cc2CO1	CHX counter 21
O=C1NC(=O)C2C3C=CC(C3)C12 (configuration not stated)	none (no result: FBPA Giardia inh, Shiga toxin inh, NS1 inh, CHX counter)
C/C(=N\NC(=O)COc1ccccc1[N+](=O)[O-])c1cccs1	Shiga toxin inh 66, CHX counter 43 (no result: NS1 inh)
CCc1c(C)nc2nc(SCc3ccccc3)[nH]n2c1=O	none
Cc1cccc(S(=O)(=O)c2cn(Cc3ccccc3)c3cc(N4CCC(C)CC4)c(F)cc3c2=O)c1	none (no result: Pf growth 48h, Pf growth 96h, FBPA Giardia inh, NS1 inh)
Fc1ccc2c(c1)nnn2C1CCN(Cc2c(Cl)cccc2Cl)CC1	Pf growth 48h 10.4µM, Pf growth 96h 10.4µM
COc1ccc2[nH]c(=O)c(CNc3ccccc3C)cc2c1	FBPA Giardia inh inconclusive, Shiga toxin inh 90, CHX counter 43
CCOC(=O)c1[nH]c(CO)c(C(=O)OCC)c1C	none
CCOc1ccc(NC(=O)CCCN2C(=O)C(c3ccccc3)Oc3cccnc32)cc1 (configuration not stated)	Pf growth 48h inconclusive, Pf growth 96h inconclusive, NS1 inh inconclusive
S=C(NCCc1ccccn1)NC1CCCCC1	Shiga toxin inh 27, CHX counter 42
Cc1cccc(NC(=O)CSc2ccc(-c3ccco3)nn2)c1	CHX counter 20
C=CCN1C(=O)C(O)(CC(=O)c2ccc(OC)cc2OC)c2cc(Br)ccc21 (configuration not stated)	Pf growth 48h 12µM
CN(N=Nc1ccc([N+](=O)[O-])cc1)c1ccccc1	Shiga toxin inh 54, CHX counter 68
CC12CCC=CC1C(c1ccc(F)c(Br)c1)N(Cc1ccccc1)C2=O (configuration not stated)	none (no result: Pf growth 48h, Pf growth 96h, NS1 inh)
COc1ccc(OCC(=O)N/N=C(\C)c2cccs2)cc1	none
CCOc1ccc(NC(=O)COc2cccc3c2CCN(Cc2cccnc2)C3=O)cc1	Pf growth 48h 12µM, Pf growth 96h inconclusive (no result: FBPA Giardia inh)
CCCN(CCC)CCNC(=O)c1cc2c(-c3ccc(Cl)cc3)nn(C)c2s1	Pf growth 48h 0.465µM
Fc1ccc2c(c1)nnn2C1CCN(Cc2nnnn2C2CCCCC2)CC1	Pf growth 48h inconclusive, FBPA Giardia inh inconclusive
COc1nc(-c2cnccn2)sc1C	Pf growth 48h inconclusive (no result: NS1 inh)
CCOC(=O)CN(C(=O)c1snc(C(N)=O)c1N)C(C(=O)NC1CCCCC1)c1ccc(F)cc1 (configuration not stated)	Pf growth 96h inconclusive
CSc1cccc(NC(=O)N2CCCC(CNS(=O)(=O)Cc3ccccc3)C2)c1 (configuration not stated)	Pf growth 96h 9.3µM
Fc1cccc(Nc2c3c(nc4ccccc24)CCC3)c1	Pf growth 48h inconclusive
COc1ccc(CCN2CC(C(=O)Nc3ccc(S(C)(=O)=O)cc3)CC2=O)cc1OC (configuration not stated)	Pf growth 96h inconclusive (no result: FBPA Giardia inh, Shiga toxin inh, NS1 inh, CHX counter)
CC1CCN(C(=O)COC(=O)c2cc3ccccc3cc2O)CC1	CHX counter 42
CCC1C=CC=CC[C@H](C)[C@@H](O)[C@](C)(O)C(=O)[C@@H](C)[C@H](O)[C@@H](C)C(=O)[C@H](C)[C@@H](O)[C@H](C)C=CC(=O)OC2[C@@H](C)C(CC1)OC1(CC[C@@H](C)C(C[C@H](C)O)O1)[C@@H]2C (some centres not stated)	Pf growth 48h 0.13µM, Pf growth 96h 0.12µM (no result: FBPA Giardia inh, Shiga toxin inh, NS1 inh, CHX counter)
CCCc1cc(=O)oc2cc(OCC(=O)N3CCN(Cc4ccc5c(c4)OCO5)CC3)ccc12	Pf growth 48h inconclusive, Pf growth 96h 12µM (no result: FBPA Giardia inh)
COc1ccc(-n2nc(C(=O)Nc3nc4ccc(OC)cc4s3)c3ccccc3c2=O)cc1	none
CCCC(=O)Nc1ccc2c(c1)nc(CN1CCN(C(C)=O)CC1)n2C	none
CCOC(=O)c1cn2nc(SCc3ccccc3)nc2nc1C	Shiga toxin inh 52, CHX counter 39
COc1cccc(C(C(=O)NC2CCCCC2)N(C(=O)Cc2cccs2)c2ccc(-n3cnnn3)c(OC)c2)c1 (configuration not stated)	Pf growth 48h 10.4µM
CC(=O)Nc1ccc(NC(=O)N(c2ccccc2)c2ccccc2)cc1	none (no result: FBPA Giardia inh)
Cc1cc(F)ccc1NC(=O)c1cnccn1	Pf growth 48h inconclusive (no result: NS1 inh)
O=C(CNS(=O)(=O)c1ccc(Br)s1)NCc1ccccc1	none
CCc1ccccc1NC(=O)CN(C)C(=O)CSc1nnc(Nc2ccc(C)cc2)s1	Pf growth 96h inconclusive
Cc1cc(/C=N/n2cnnc2)c(C)n1-c1ccc2c(c1)OCO2	Pf growth 96h 10µM
C/C(=N\Nc1ccc([N+](=O)[O-])cc1)c1cc2ccccc2o1	none
Cn1cccc1C(C(=O)NC1CCCCC1)N(C(=O)Cc1cccs1)c1ccc2c(c1)OCO2 (configuration not stated)	Pf growth 48h inconclusive, Pf growth 96h inconclusive
CN1CCN(c2nc(-c3ccccn3)nc3ccccc23)CC1	Pf growth 96h 5.9µM (no result: Pf growth 48h)
CCOC(=O)CCCCC(=O)c1[nH]c(=O)[nH]c1CSc1nc(C)cc(C)n1	none (no result: Pf growth 48h)
Cc1ccc(-n2cc(-c3ccccc3)[nH]c2=O)cc1F	Pf growth 96h inconclusive, Shiga toxin inh 115, CHX counter 46
O=C(CCc1ccccc1)N1CCN(c2ccccc2F)CC1	none
COC(=O)CN1C(=O)S/C(=C/c2cc(C)n(C)c2C)C1=O	Pf growth 96h inconclusive, Shiga toxin inh 35, CHX counter 28
CCOC(=O)Nc1nnc(-c2cccc(OC)c2)s1	CHX counter 15 (no result: Pf growth 96h)
CCOc1ccccc1C(=O)N[C@H](C(=O)OCc1cc([N+](=O)[O-])cc2c1OCOC2)C(C)C	Pf growth 48h 13µM, Pf growth 96h inconclusive
CCN(C1CCCCC1)S(=O)(=O)c1ccc(OC)c(C)c1	none
